PubChem BioAssay (NCATS)
Values joined by “and” are separate entries in the source; they are usually repeats but may differ in a detail not shown here. Equal values may be shown once. Records with an inconclusive call do not appear. Where a structure was tested more than once in an assay, its records may differ in their call. Active and inactive are the calls of the source. Unless noted, the call rests on the fitted dose curve; in most records, active means well fitted activation curve with a large enough effect; inconclusive means small, poorly fitted or top-dose-only effect; inactive means flat fitted curve, though single readings scatter.

test: qHTS assay to identify small molecules that stimulate interleukin-8 (IL-8) secretion (AID 651758; active means well fitted activation curve with a large enough effect in the signal ratio; the % refers to the signal ratio; further: potency means the concentration at half of the fitted maximal effect; on activation: 0% is about no effect); settings: HTRF ratio (665/615); series mostly up to 92.2 µM; activation: at the top concentration
In short: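 Compounds are added to THP-1 cells (2000 per well) and left 16 hrs at 37 C. A labeled anti-IL-8 antibody pair is then added, and IL-8 secretion is measured by time-resolved FRET after 1-3 hrs at room temperature.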

| SMILES | activation | Potency |
| --- | --- | --- |
| ClCCCl | -21.3% (inactive) |  |
| CCC(O)OC(O)CC (stereo unspecified) | -9.46% (inactive) |  |
| C=Cc1ccccc1Cl | -2.37% (inactive) |  |
| Cc1cccc([N+](=O)[O-])c1C | -19.7% (inactive) |  |
| O=[N+]([O-])c1cccc(Cl)c1Cl | 1.11% (inactive) |  |
| CCO | 11.2% (inactive) |  |
| Clc1cc(Cl)c(Cl)c(Cl)c1Cl | -7% (inactive) |  |
| CCCCC(CC)CN (stereo unspecified) |  | 75 µM (active) and inactive |
| O=NO | 16.6% (inactive) |  |
| CC1=CC(C)(C)Nc2ccccc21 | 1.48% (inactive) |  |
| CN(C)C=O | -8.1% (inactive) |  |
| CCCCOCCO | -1.63% (inactive) |  |

test: qHTS assay for environmental chemicals that activate the Aryl hydrocarbon Receptor (AhR) signaling pathway (AID 651777); settings: 1A2-DRE human hepatoma cells, luciferase, 24 h; activation: stronger effect = higher value; further: % of control where 0% means no effect; nearly all actives have a fitted effect of over 15% in size
In short: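 Concentration–response screening used 1,200 1A2-DRE cells per well, 24 hr compound exposure (37 C, 5% CO2), and One-Glo luminescence as the AhR-driven CYP1A2 reporter signal.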

| SMILES | activation |
| --- | --- |
| CCCN(CCC)C(=O)SCC | 0.446% (inactive) and -0.849% (inactive) |
| ClCCCl | 0.113% (inactive) and 1.25% (inactive) and 1.3% (inactive) |
| CCC(O)OC(O)CC (stereo unspecified) | 0.464% (inactive) [middle of 4 runs] |
| C=Cc1ccccc1Cl | -0.0962% (inactive) |
| c1ccc2c(c1)c1cccc3ccc4cccc2c4c31 | 0.979% (inactive) and 4.09% (inactive) |
| Cc1cccc([N+](=O)[O-])c1C | 0.368% (inactive) and -0.256% (inactive) |
| CCCCCCCCO | -0.529% (inactive) and -1.53% (inactive) and 2.03% (inactive) |
| CC(C)=CCCC(C)CCO (stereo unspecified) | -0.0827% (inactive) and -0.667% (inactive) |
| O=[N+]([O-])c1cccc(Cl)c1Cl | 0.0517% (inactive) and -0.399% (inactive) |
| Clc1cc(Cl)c(Cl)cc1Cl | -0.0961% (inactive) and 4.29% (inactive) |
| CCO | -1.26% (inactive) |
| C=CC(=O)OCCOCCOCCOCCOC(=O)C=C | 1.73% (inactive) and 5.16% (inactive) |
| Clc1cc(Cl)c(Cl)c(Cl)c1Cl | 0.277% (inactive) and 2.12% (inactive) |
| CCCCC(CC)CN (stereo unspecified) | 0.546% (inactive) and 3.21% (inactive) |
| O=NO | -0.432% (inactive) and -1.54% (inactive) |
| c1ccc2c(c1)[nH]c1ccccc12 | 0.0505% (inactive) and 2.39% (inactive) |
| OCCNCCO | 1.33% (inactive) and -0.956% (inactive) |
| Nc1ccc(Cl)cc1Cl | -1.04% (inactive) and 0.693% (inactive) |
| CCC(C)c1ccccc1O (stereo unspecified) | -0.0817% (inactive) and -0.418% (inactive) and 0.519% (inactive) |
| CC1=CC(C)(C)Nc2ccccc21 | 1.47% (inactive) and 1.06% (inactive) |
| CN(C)C=O | 0.683% (inactive) and 0.177% (inactive) and 0.0089% (inactive) |
| Cc1ccc(N)c([N+](=O)[O-])c1 | 2.83% (inactive) and 1.74% (inactive) |
| CCCCOCCO | -1.94% (inactive) and 0.578% (inactive) and 2.45% (inactive) |
| CC(=O)OC/C=C(\C)CCC=C(C)C | 0.424% (inactive) and -0.161% (inactive) |
